From article PMC4336329 (PLoS ONE, 2015)
The campaign covered roughly 310,000 compounds. About 14,000 (4.5%) showed an effect of 50% or more. Effects have a minus sign here. The sample holds strong results, similar compounds and a random draw of the others, so the mix is not that of the screen.

target: human ether-à-go-go-related gene (hERG) potassium channel (human, UniProt Q12809); assay: primary screen, population patch clamp on CHO cells stably expressing hERG; higher = less effect of the substance
Sequence (Q12809 whole entry, looked up): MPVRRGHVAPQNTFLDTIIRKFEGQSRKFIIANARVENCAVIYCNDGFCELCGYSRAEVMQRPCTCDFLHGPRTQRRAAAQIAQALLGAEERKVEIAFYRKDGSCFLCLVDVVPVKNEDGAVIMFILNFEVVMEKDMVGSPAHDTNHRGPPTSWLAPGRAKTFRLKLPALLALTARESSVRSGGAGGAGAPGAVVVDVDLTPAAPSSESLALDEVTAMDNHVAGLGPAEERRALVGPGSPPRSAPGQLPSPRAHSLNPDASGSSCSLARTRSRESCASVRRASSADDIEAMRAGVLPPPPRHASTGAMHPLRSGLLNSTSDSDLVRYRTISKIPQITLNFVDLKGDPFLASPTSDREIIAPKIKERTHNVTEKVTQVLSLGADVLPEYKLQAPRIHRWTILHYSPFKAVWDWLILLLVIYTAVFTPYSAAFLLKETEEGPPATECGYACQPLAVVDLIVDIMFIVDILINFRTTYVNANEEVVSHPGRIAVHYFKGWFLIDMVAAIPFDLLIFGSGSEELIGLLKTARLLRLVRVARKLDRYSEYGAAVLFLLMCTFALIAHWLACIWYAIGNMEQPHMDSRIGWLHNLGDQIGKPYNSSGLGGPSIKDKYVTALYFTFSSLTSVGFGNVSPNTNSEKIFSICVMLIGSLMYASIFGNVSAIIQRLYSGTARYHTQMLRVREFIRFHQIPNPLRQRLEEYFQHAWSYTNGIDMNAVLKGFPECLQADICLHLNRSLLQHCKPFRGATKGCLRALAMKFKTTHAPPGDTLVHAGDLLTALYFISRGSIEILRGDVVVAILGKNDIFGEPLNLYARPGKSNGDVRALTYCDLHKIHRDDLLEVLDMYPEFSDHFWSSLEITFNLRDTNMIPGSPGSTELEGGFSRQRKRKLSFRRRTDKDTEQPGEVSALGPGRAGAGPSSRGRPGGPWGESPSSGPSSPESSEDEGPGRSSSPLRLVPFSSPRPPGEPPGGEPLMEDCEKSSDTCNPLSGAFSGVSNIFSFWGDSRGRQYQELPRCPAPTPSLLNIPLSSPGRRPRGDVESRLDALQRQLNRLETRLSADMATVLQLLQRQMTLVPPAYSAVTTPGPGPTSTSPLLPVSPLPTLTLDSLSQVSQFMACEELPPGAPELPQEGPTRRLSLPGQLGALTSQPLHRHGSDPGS
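Also: peak tail current of the secondary pulse compared with the same well before compound.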

Structure (SMILES) | hERG current change (%, negative = inhibition) at 10uM
CNC(=O)CSCc1c(F)cccc1Cl | 17.8%
O=c1[nH]c(N/N=C/c2ccccc2)nc2ccccc12 | -14.9%
CCOC(=O)c1ccc(Oc2c(C)oc3cc(OS(C)(=O)=O)ccc3c2=O)cc1 | -66%
CCCN1CCC(=O)N([C@H](COc2ccccc2)Cc2ccccc2)CC1 | -68.1%
CCCN(CCC)CCCNC(=O)c1cn(C)c2ccc(S(=O)(=O)N(C)C3CCCCC3)cc2c1=O | -73.7%
CC(C)Cc1ccc(CN2CCC(n3nccc3NC(=O)C3CCCC3)CC2)cc1 | -72.4%
CC(=O)NC(CC(=O)Nc1cccc(S(=O)(=O)N2CCCCC2)c1)c1ccccc1 (stereo not shown) | -1.76%
Cn1c(=O)c2c(nc(SCCN3CCCCC3)n2Cc2ccccc2)n(C)c1=O | -76%
Cn1c(=O)c2[nH]c(N=Nc3ccc(N)cc3N)nc2n(C)c1=O | 28.7%
Nc1nc(NC(=O)/C=C/c2ccccc2)nn1-c1ccccc1 | -32.6%
CN(C(=O)COC(=O)c1ccc2c(c1)OCO2)C1CCS(=O)(=O)C1 (stereo not shown) | 9.31%
O=C(CCC(=O)Nc1ccccc1)NNC(=O)C(c1ccccc1)c1ccccc1 | -0.585%
CCCCN(C)CCNC(=O)c1ccc(Cn2c(=S)[nH]c3ccc(Br)cc3c2=O)cc1 | -41%
CC(NC(=O)c1ccc(OC2CCN(Cc3ccccn3)CC2)cc1)c1ccccc1 (stereo not shown) | -20.3%
Cc1cccc(C)c1NC(=O)C1CCCN1S(=O)(=O)c1ccccc1 (stereo not shown) | 4.4%
CCn1c(CNC(=O)COc2ccc(C(C)C)cc2)nnc1SCC(=O)Nc1ccc(F)cc1 | -49.4%
CC1CN(CCOCCSc2ccc(Cl)cc2)CC(C)O1.O=C(O)C(=O)O (stereo not shown) | -23.3%
OCCN1CCN(CC#CCC(c2ccccc2)c2ccccc2)CC1 | -22.9%
O=C(CN1CCOCC1)c1ccc2cc[nH]c2c1 | 8.82%
O=c1[nH]c(NCCO)nc2c1C1(CCCCC1)Cc1ccccc1-2 | 7.03%
CC1CN(Cc2nc3c(c(=O)n(C)c(=O)n3C)n2Cc2cccc(Cl)c2)CC(C)O1 (stereo not shown) | -14.2%
Cl.Cn1c(=N)n(CC(O)c2ccccc2)c2ccccc21 (stereo not shown) | -26.3%

Structure (SMILES) | hERG current change (%, negative = inhibition) at 10uM
O=C(Nc1cccc(Cl)c1)c1cc([N+](=O)[O-])ccc1N1CCN(CCO)CC1 | -53%
CCOC(=O)c1cnn(-c2cc(C)c3ccccc3n2)c1N | -1.77%
O=C(c1ccco1)N1CCN(C(=O)c2ccc(CS(=O)c3ccc(F)cc3)o2)CC1 (stereo not shown) | 11.8%
O=C(CCc1ccccc1)N1CCN(c2ccccn2)CC1 | -9.9%
COc1ccc(C(=O)OCn2nnc3ccccc3c2=O)cc1 | -10.4%
COc1ccc(S(=O)(=O)N2CCC3(CC2)OCCN3S(=O)(=O)c2cccs2)cc1 | -23.8%
COc1ccc(-n2c(-c3ccco3)nc3c(cnn3-c3ccc(C)cc3)c2=O)cc1 | 1.88%
COc1cccc(N2C(=O)[C@H]3C(C(=O)c4cnccn4)=NN[C@H]3C2=O)c1 | 13.2%
COc1ccc(OCC(=O)Nc2ccc(N3CCN(C(=O)c4ccco4)CC3)cc2)cc1 | 0.974%
COc1ccc(C)cc1S(=O)(=O)N(C)CC(=O)N1CCN(C)CC1 | 2.65%
O=C1c2ccc(Oc3ccc([N+](=O)[O-])cc3)cc2C(=O)N1CCO | -52.8%
Cc1sc2ncnc(N3CCCCC3)c2c1C | -11.9%
O=C1C2C3C=CC(C3)C2C(=O)N1c1ccc(-c2nc3ccccc3c(=O)o2)cc1 (stereo not shown) | 19.6%
CC(C)C(=O)N1N=C(c2ccc(NS(C)(=O)=O)cc2)CC1c1cccs1 (stereo not shown) | -68.7%
CC1CCN(C2=NN3C(=N)/C(=C\c4ccc(OC(=O)c5ccco5)cc4)C(=O)N=C3S2)CC1 | 12.6%
NS(=O)(=O)c1ccc(CCNC(=O)CCCCCNc2nc(=S)[nH]c3ccccc23)cc1 | 24.4%
CCOc1ccccc1N1CCN(C(=O)CNC(=O)c2ccc(OC)c(OC)c2)CC1 | 11.9%
COc1ccccc1S(=O)(=O)Cc1ccc(C(=O)NC2CC2)o1 | 18.5%
O=C(O)CN(Cc1ccco1)S(=O)(=O)c1ccccc1 | 11.6%
COc1ccc(NC(=O)CSc2nc3ccccc3nc2N2CCCC2)c(OC)c1 | 24.1%
Cc1ccc(S(=O)(=O)N2CCN(CC(=O)Nc3ccc(N4CCOCC4)cc3)CC2)cc1C | -11.5%
COc1ccc(C)cc1Nc1n[n+](-c2ccccc2)c(-c2cccc(Cl)c2Cl)s1.[Cl-] | 10%

Structure (SMILES) | hERG current change (%, negative = inhibition) at 10uM
O=C(Nc1cccc2ccccc12)/C(=C\c1cccc([N+](=O)[O-])c1)NC(=O)c1cccs1 | -70.1%
CCC(C(=O)NCCc1ccccc1OC)n1nc(C)c2c(C)n(-c3ccccc3)nc2c1=O (stereo not shown) | -30%
COc1ccc(CCN2CC(C(=O)O)CC2=O)cc1OC (stereo not shown) | 0.984%
COc1ccc2[nH]cc(C(=O)CCl)c2c1 | 8.92%
CCOc1ccc(C(=O)N2CCN(c3ncccn3)CC2)cc1 | -9.8%
CC(C)CCN1CCC(n2nccc2NC(=O)c2ccc3c(c2)OCO3)CC1 | -5.16%
Cc1ccc2c(c1)C(O)(CC(=O)c1ccc(C)s1)C(=O)N2 (stereo not shown) | 21.4%
O=C(NCc1ccco1)c1ccc(F)c(S(=O)(=O)N2CCCCC2)c1 | -11.3%
CCCn1cc(CN2CCC(Cc3ccccc3)(C(=O)OCC)CC2)c(C)n1 | -60.4%
Cc1cccc(C)c1NC(=O)C(NC(=O)c1ccccn1)c1ccc([N+](=O)[O-])cc1 (stereo not shown) | 7.6%
Fc1ccc2c(c1)C1C=CCC1C(c1cc3c(cc1Br)OCO3)N2 (stereo not shown) | 4.83%
COc1cc(C(=O)NNC(=O)c2cc(S(=O)(=O)N(C)C)ccc2N2CCCC2)cc(OC)c1OC | 15.1%
Cc1ccc(S(=O)(=O)N(C)Cc2nc(-c3ccncc3)no2)cc1 | -19.5%
CC(N)Cc1cn(Cc2ccccc2)c2ccccc12.Cl (stereo not shown) | -7.76%
O=C(CNC(=O)c1ccco1)Nc1cccc(Cl)c1 | -10.8%
CCOC(=O)N1CCN(c2ccc(C(=O)c3ccccc3)cc2F)CC1 | -50.8%
Cl.OC(c1ccccc1)(C1CCCCC1)C(CN1CCOCC1)c1ccccc1 (stereo not shown) | -12.5%
COc1ccccc1-c1csc(NC(=O)c2cc(-c3cccs3)nc3ccccc23)n1 | 8.88%
c1ccc(COc2ccc(-c3csnn3)cc2)cc1 | -3.17%
NNC(=O)c1oc2nc(-c3cccs3)cc(-c3ccco3)c2c1N | -69.8%
CN1CCN(C(=O)/C(=C/c2ccccc2)c2ccccc2)CC1 | -54.8%
CCOc1ccc(C(=O)Nc2ccc(N3CCN(C)CC3)cc2)cc1 | -50.2%

Structure (SMILES) | hERG current change (%, negative = inhibition) at 10uM
C/C(CC(=O)Nc1ccccn1)=N\NC(=O)Cc1cccc2ccccc12 | 1.01%
O=C(NC1CC2CCCC(C1)N2Cc1ccccc1)c1cccc(Cl)c1 (stereo not shown) | -57.9%
CCN(CC)CCCNC(=O)c1cn(C)c2ccc(S(=O)(=O)N(C)C)cc2c1=O | 3.07%
Cc1ccc(NC(=S)NCc2ccccc2Cl)c(C)c1 | 2.81%
COC(=O)c1ccc(N2CCN(S(=O)(=O)c3c(C)cc(C)cc3C)CC2)c([N+](=O)[O-])c1 | 21.4%
Cc1ccc(S(=O)(=O)N2CCN(C(=O)c3ccc(-n4cncn4)c([N+](=O)[O-])c3)CC2)cc1C | -72.7%
O=C(NCc1cccnc1)c1cccnc1-c1nc2ccccc2s1 | -14%
Oc1ccccc1-c1nc(N2CCCC2)c2ccccc2n1 | -13.2%
Cc1ccc(S(=O)(=O)Nc2c(NC3CCCCC3)c3ccccc3oc2=O)cc1C | 2.53%
Cc1cc(C(=O)N/N=C\c2ccc(COc3ccc([N+](=O)[O-])cc3)o2)ccc1[N+](=O)[O-] | -7.77%
CS(=O)(=O)N1N=C(c2ccccc2)CC1c1ccc2c(c1)OCO2 (stereo not shown) | 13.9%
CCN1CCN(c2cc(C)c3cc(NC(=S)NCc4cccs4)ccc3n2)CC1 | -59.7%
Cn1cc(CN2CCN(c3cnccn3)CC2)c(-c2cccc(Cl)c2)n1 | 6.29%
O=C(CCNC(=O)c1ccc(Cl)cc1)NCCCN1CCOCC1 | 4.31%
Clc1ccc(C2=C3CCCCn4c(-c5ccccc5)c[n+](c43)C2)cc1.[Br-] | -82.1%
CCN1CCCC1CN(Cc1cc2ccc(C)cc2[nH]c1=O)C(=S)Nc1ccc(F)cc1 (stereo not shown) | -78.5%
Cc1ccc(C(=O)N/C(=C\c2ccc(-c3ccc(Br)cc3)o2)C(=O)NC2CCS(=O)(=O)C2)cc1 (stereo not shown) | -5.68%
NC(=O)C1=C[C@@H](c2coc3ccccc3c2=O)C[C@@H](OCc2ccc(CO)cc2)O1 | -31%
Cc1ccc(CNC(=O)C2CCN(C(=O)Nc3ccccc3)CC2)cc1 | -16.3%
